Compounds with a hit are over-represented: about 2.9% of the library has one in this group of screens.
GLP1R ag: GLP-1 receptor (human) agonism | P43220 | HEK293 GLP-1R CRE-luciferase, luminescence, 4-6 h; cells express a hypersensitive GLP-1R form | Potency, µM (highest dose often 45.6 µM), actives largely listed as activators | 0.007% of 380,000 active | AID 624172
Target sequence (P43220 whole entry, looked up): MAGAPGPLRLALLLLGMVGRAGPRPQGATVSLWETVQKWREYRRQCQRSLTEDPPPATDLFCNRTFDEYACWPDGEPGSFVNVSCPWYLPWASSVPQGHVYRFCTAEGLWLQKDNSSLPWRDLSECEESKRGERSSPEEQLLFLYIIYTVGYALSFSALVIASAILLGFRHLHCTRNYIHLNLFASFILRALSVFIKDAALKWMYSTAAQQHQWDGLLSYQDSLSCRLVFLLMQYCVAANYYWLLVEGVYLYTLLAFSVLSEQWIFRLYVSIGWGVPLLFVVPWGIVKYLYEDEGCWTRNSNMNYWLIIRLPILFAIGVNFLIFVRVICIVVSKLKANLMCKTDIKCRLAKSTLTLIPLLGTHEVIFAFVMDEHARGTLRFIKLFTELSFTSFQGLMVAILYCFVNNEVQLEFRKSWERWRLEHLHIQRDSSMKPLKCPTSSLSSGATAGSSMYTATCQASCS
GLP1R cytotox: cytotoxicity counter-screen for GLP-1 receptor inverse agonists. HEK293 cAMP-luciferase reporter cells, luminescence, 24 h. Potency, µM (highest dose often 38.3 µM), usual class: inhibitors. 0.13% of 410,000 active;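 also: loss of luciferase light is scored as toxicity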
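Quantitative HTS format, 1536 wells, 200 cells/uL seeded. Compounds: 23 nL, 24 h, 37 °C. Detection: luciferase reagent, luminescence at 12 min RT; decreased signal taken as cytotoxic.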
GLP-1R inv ag: inverse agonists of human GLP-1 receptor; Potency, µM (series often up to 38.3 µM), actives largely listed as inhibitors; HEK293 GLP-1R CRE-luciferase, luminescence, 24 h; GLP-1R form is constitutively active; AID 624417; 1.6% of 410,000 active; also: nearly all actives have a fitted effect of over 55% in size
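Inverse agonism was detected as reduced cAMP-driven luciferase luminescence after 24 h compound treatment. The cells were HEK293 clones expressing constitutively active human GLP-1R with the reporter. Reporter-only and GPR119 cell lines served as counterscreen controls.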
p53 reactivator: re-activators of mutant p53; AID 504706; Potency, µM (highest dose often 92.2 µM), actives largely listed as activators; H1299 p53-A138V BP100-luciferase reporter, luminescence, 24 h; 0.063% of 320,000 active; also: nearly all actives have a fitted effect of over 45% in size
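H1299 (p53-null), stable ts p53-A138V + BP100-Luc; 1000 cells/well, Opti-MEM/10% FBS; cpd 4 pt, 1:5; 24 h, 37 deg C, 5% CO2; detection reagent 10 min RT; luminescence.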
LDHA inh: blocks human lactate dehydrogenase A. 0.15% of 480,000 active. AID 1347041. purified LDHA, NADH/diaphorase-resazurin fluorescence; stronger effect = lower value. P00338. activity change, % (values are at about 110 or 230 µM); in the data active = activity change below about -30%; inconclusive = mostly about -25% to -30%
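Resorufin fluorescence (ex540/em590), read at 0 and 20 min after diaphorase/resazurin addition, reports the NADH left after a 5 min room-temperature reaction of 2 nM human LDH5 with 0.06 mM NADH and 0.2 mM pyruvate.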
ClpP mod: qHTS Assay for Activators of ClpP; 1.9% of 340,000 active; Potency, µM (doses to about 57.5 µM); AID 651965, 2013; purified B. subtilis ClpP, FRET peptide cleavage, 20 min; active = well fitted falling curve with a large enough effect; inconclusive = small, poorly fitted or top-dose-only effect; inactive = no such curve, though single readings can be large or run the other way; also: the source files actives as falling curves though it sought activators and does not explain the sign; nearly all actives have a fitted effect of over 65% in size
Target sequence (P80244 whole entry, looked up): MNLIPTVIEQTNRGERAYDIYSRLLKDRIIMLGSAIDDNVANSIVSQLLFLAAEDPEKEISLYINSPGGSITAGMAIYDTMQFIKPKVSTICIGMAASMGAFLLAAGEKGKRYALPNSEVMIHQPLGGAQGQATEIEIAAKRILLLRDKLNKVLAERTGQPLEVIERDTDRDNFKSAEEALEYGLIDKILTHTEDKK
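FRET quenching reversal measured ClpP activation: 10 microg/mL B. subtilis ClpP at pH 8 with the FRET-FV decapeptide, read at 430 nm after 320 nm excitation. The 20-min minus 0-min signal was scaled between DMSO/no-enzyme wells and ADEP (5.8 microM final).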
A number is an active result. Unless noted, calls follow the shape of the dose curve; as a rule, active = well fitted curve in the direction sought with a large enough effect; inconclusive = small, poorly fitted or top-dose-only effect, or another doubt; inactive = no such curve, though single readings can be large; an effect the other way counts as inactive or inconclusive.

`CCOC(=O)C(=O)Cc1nc(OCc2ccccc2)cc(OCc2ccccc2)n1` gave GLP1R ag inactive, GLP1R cytotox inactive, GLP-1R inv ag 10µM and LDHA inh inactive.
Screening COc1ccc(C(=O)Nc2nc(-c3ccc(Br)s3)ns2)cc1 returned LDHA inh -30.
`CC(=O)c1ccc(OCCCC(=O)Nc2ccc(C)c(S(=O)(=O)N3CCCCC3)c2)cc1` gave GLP1R ag inactive, GLP1R cytotox inactive, GLP-1R inv ag 11µM, p53 reactivator inactive and LDHA inh inactive.
Screening Cc1ccc(S(=O)(=O)N2CCCN(C(=O)c3cncn3-c3ccccc3)CC2)cc1 returned LDHA inh -36.6.
`COCCN(CCOC)C(=O)N1CCOCC1` gave GLP1R ag inactive, GLP1R cytotox inactive, GLP-1R inv ag inactive, p53 reactivator inactive, LDHA inh inactive and ClpP mod inactive.
`Cc1cccc(C=Nc2ccc3c(c2)oc2ccccc23)c1O` gave GLP1R ag inactive, GLP1R cytotox inactive, GLP-1R inv ag inactive, p53 reactivator inconclusive, LDHA inh inactive and ClpP mod 32µM.
`Cc1ccc(-c2cc(C(=O)Nc3cccnc3)c3ccccc3n2)s1` gave GLP1R ag inactive, GLP1R cytotox inactive, GLP-1R inv ag inconclusive, p53 reactivator inactive, LDHA inh inactive and ClpP mod 16µM.
For CCN(CC(=O)NC(C)(C)C)c1nc(C(F)(F)F)nc2ccccc12 the results were LDHA inh inactive.
Screening O=C(OCCN1CCN(c2ncc(C(F)(F)F)cc2Cl)CC1)c1ccc(F)cc1 returned GLP1R ag inactive, GLP1R cytotox inactive, GLP-1R inv ag inconclusive, p53 reactivator inactive, LDHA inh inactive and ClpP mod inactive.
For CN1C(=O)/C(=C2/C=Cc3ccccc3N2CCCS(=O)(=O)O)SC1=S the results were GLP1R ag inactive, GLP1R cytotox 8.9µM, GLP-1R inv ag inactive, p53 reactivator inactive, LDHA inh inactive and ClpP mod 22µM.
`CC1CCN(CCCCOc2ccc(C(C)(C)C)cc2)CC1` gave GLP1R ag inactive, GLP1R cytotox inactive, GLP-1R inv ag inconclusive, p53 reactivator inactive, LDHA inh inactive and ClpP mod inactive.
For O=C(CSc1nc(N2CCCCC2)nc(N2CCCCC2)n1)N1CCN(c2ccccc2)CC1 the results were GLP1R ag inactive, GLP1R cytotox inactive, GLP-1R inv ag 2.8µM, p53 reactivator inactive, LDHA inh inactive and ClpP mod inactive.
Screening COc1cccc(-c2nn(-c3ccccc3)cc2C(=O)O)c1 returned GLP1R ag inactive, GLP1R cytotox inactive, GLP-1R inv ag inactive, p53 reactivator inactive, LDHA inh inactive and ClpP mod inactive.
Screening CC(=O)N1CCCN(Cc2cn(-c3ccc(C)cc3)nc2-c2cccc(C)c2)CC1 returned GLP1R ag inactive, GLP1R cytotox inactive, GLP-1R inv ag 10µM, p53 reactivator inactive, LDHA inh inactive and ClpP mod inactive.
For CCc1cccc(OCC(=O)Nc2ccc(C)c(S(=O)(=O)N3CCCCCC3)c2)c1 the results were GLP1R ag inactive, GLP1R cytotox inactive, GLP-1R inv ag 5µM, p53 reactivator inactive and LDHA inh inactive.
Screening Cc1sc2nc(C3CC3)nc(N3CCN(C(=O)c4ccc(F)cc4)CC3)c2c1C returned GLP1R ag inactive, GLP1R cytotox inactive, GLP-1R inv ag 10µM, p53 reactivator inactive and LDHA inh inactive.
For O=C(c1cccc(S(=O)(=O)N2CCCC2)c1)N1CCCC(C(F)(F)F)C1 (centres undefined) the results were GLP1R ag inactive, GLP1R cytotox inactive, GLP-1R inv ag inactive, p53 reactivator inactive, LDHA inh inactive and ClpP mod 28µM.
`COc1ccc(C2c3[nH]c4ccccc4c3C[C@H]3C(=O)N(C4CCN(Cc5ccccc5)CC4)CC(=O)N23)cc1OC` (some centres undefined) gave GLP1R ag inactive, GLP1R cytotox inactive, GLP-1R inv ag 13µM, p53 reactivator inactive, LDHA inh inactive and ClpP mod inactive.
`Cc1ccc(NC(=O)CN2CCOCC2)cc1S(=O)(=O)N1CCCCC1` gave GLP1R ag inactive, GLP1R cytotox inactive, GLP-1R inv ag inactive, p53 reactivator inactive, LDHA inh inactive and ClpP mod inactive.
Screening CCCNC(=O)C(Cc1ccccc1F)NC(=O)c1ccc(C#N)cc1 (centres undefined) returned GLP1R ag inactive, GLP1R cytotox inactive, GLP-1R inv ag inactive, p53 reactivator inactive, LDHA inh inactive and ClpP mod inactive.
`c1ccc(CCNc2ncnc3c2cnn3-c2ccccc2)cc1` gave GLP1R ag inactive, GLP1R cytotox inconclusive, GLP-1R inv ag inconclusive, p53 reactivator inconclusive, LDHA inh inactive and ClpP mod inactive.
Cc1ccc(Cl)cc1N1CCN(C(=O)C2CCCN(Cc3nc(-c4cccc(Cl)c4)oc3C)C2)CC1 (centres undefined) was read as GLP1R cytotox inactive, GLP-1R inv ag 3.98µM, LDHA inh inactive and ClpP mod inactive.
For C[C@@H]1CN([C@H](C)CO)C(=O)c2c(c3ccccc3n2C)-c2ccccc2CO[C@@H]1CN(C)S(=O)(=O)c1cccs1 the results were GLP1R ag inactive, GLP1R cytotox inactive, GLP-1R inv ag inconclusive, LDHA inh inactive and ClpP mod inactive.
For CSc1nc2ccccc2c(=O)n1C1CCCCC1 the results were GLP1R ag inactive, GLP1R cytotox inactive, GLP-1R inv ag inconclusive, p53 reactivator inactive and LDHA inh inactive.
Screening C/C(=N\N(c1ccccc1)c1ccccc1)c1ccco1 returned GLP1R ag inactive, GLP1R cytotox inactive, GLP-1R inv ag 8.9µM, p53 reactivator inactive, LDHA inh inactive and ClpP mod inactive.
Screening COC(=O)c1ccc(CSc2nnc(-c3ccc4c(c3)OCO4)n2-c2ccccc2)o1 returned GLP1R ag inactive, GLP1R cytotox inactive, GLP-1R inv ag inconclusive, p53 reactivator inactive, LDHA inh inactive and ClpP mod inactive.
Screening COc1cccc(COC(=O)c2sc3nc4n(c(=O)c3c2C)CCC4)c1OC returned GLP1R ag inactive, GLP1R cytotox inactive, GLP-1R inv ag inactive, p53 reactivator inactive, LDHA inh inactive and ClpP mod inactive.
`Cc1cccc(C(=O)N2CCc3cc(CNC(=O)CSc4ccccc4)ccc32)c1` gave GLP1R cytotox inactive, GLP-1R inv ag inactive, LDHA inh inactive and ClpP mod inactive.
For Cc1cccc(C)c1Nc1sc(C(=O)c2ccccc2)c(N)c1C(=O)Nc1ccc(F)cc1 the results were GLP1R cytotox inactive, GLP-1R inv ag 11µM, LDHA inh inactive and ClpP mod inactive.

High-throughput results: PubChem, National Center for Advancing Translational Sciences (NCATS)
